# Bioassay records (PubChem BioAssay)
# Rows were chosen to be rich in hits. Some 21% of all compounds tested hit in one or more screens of this group.
# TDP1 cell noCPT – qHTS for Inhibitors of human tyrosyl-DNA phosphodiesterase 1 (TDP1): qHTS in cells in absence of CPT; 420,000 tested, 15% active; DT40 Tdp1-/- hTDP1 cells, no CPT, ATP luminescence, 48 h; Potency, µM (titrated, usually from 46.2 µM), inactives show top-dose activity change, negative = growth inhibition, most hits filed as inhibitors; further: potency means the concentration at half of the fitted maximal effect; nearly all actives have a fitted effect of over 55% in size
#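 Growth kinetics read by CellTiter-Glo luminescence after ≥48 hr at 37 °C. Cells: DT40 Tdp1-/- stably carrying human TDP1, 400 per well, compound exposure in the absence of CPT (DMSO vehicle).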
# Gal4-VP16 FLuc – inhibits Gal4-VP16 luciferase reporter, ROR gamma counter-screen | Drosophila S2 Gal4-VP16 UAS-luciferase, luminescence, 20 h | Potency, µM (top dose mostly 53.6 µM), for inactives: at the top dose activity, negative = inhibition, most hits filed as inhibitors | 310,000 tested, 3.5% active | AID 2546;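 further: Gal4-VP16 expression switched on by copper sulfate through the metallothionein promoter; potency means the concentration at half of the fitted maximal effect; nearly all actives have a fitted effect of over 50% in size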
# TDP1 cell CPT – growth inhibition of DT40 Tdp1-/-;hTDP1 cells with camptothecin (screen for TDP1 inhibitors) | chicken DT40 Tdp1-/-;hTDP1 cells + 20 nM CPT, ATP luminescence, 48 h | Potency, µM (titrated, usually from 46.2 µM), without a hit: top-dose activity change, negative = growth inhibition, hits mostly inhibitors | 420,000 tested, 12% active; further: potency means the concentration at half of the fitted maximal effect; nearly all actives have a fitted effect of over 55% in size
#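 Chicken DT40 Tdp1-/- cells complemented with human TDP1, 400 cells/well, exposed to compounds plus 20 nM camptothecin for at least 48 h at 37 C; viability read as ATP content by CellTiter-Glo luminescence.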
# ELG1 DNA repair – blocks ELG1-dependent DNA repair in HEK293T cells. 330,000 tested, 2.3% active. Potency, µM (titrated, usually from 46.1 µM), inactives show top-dose activity change, negative = inhibition, actives largely listed as inhibitors. HEK293T ELG1-luciferase reporter, luminescence, 16 h; DNA damage induced by 5-fluorouridine; further: potency means the concentration at half of the fitted maximal effect; nearly all actives have a fitted effect of over 55% in size
#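 5-Fluorouridine DNA damage + compound/DMSO, 2,000 cells/well, 16 h, 37 °C/5% CO2. ONE-Glo, 30 min RT, luminescence. Readout = decrease in reporter signal.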
# IL1B secr inh – inflammasome signaling inhibition, IL-1 beta readout; activity change, % at 57.5 µM; THP-1 LPS/ATP IL-1B secretion, AlphaLISA, 16 h; stronger effect = lower value; 360,000 tested, 4.7% active; in the data active means activity change below about -50%; inconclusive means mostly about -30% to -49%
#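 Secreted IL-1B measured by AlphaLISA bead assay after 16 h compound exposure of THP-1 cells; compounds (final up to 57.5 uM) added 1 h before LPS (250 ng/mL) and ATP (1.25 mM) stimulation; lower signal means less secretion.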
# RORgamma inh – ROR gamma (mouse) transcription inhibition | P51450 | Drosophila S2 Gal4-RORgamma UAS-luciferase reporter, 20 h | 310,000 tested, 5.4% active | AID 2551 | Potency, µM (top dose mostly 53.6 µM), inactives show top-dose activity change, negative = inhibition, usual class: inhibitors; further: potency means the concentration at half of the fitted maximal effect; nearly all actives have a fitted effect of over 60% in size
# Target sequence (P51450 whole entry, looked up, the tested form may be a part): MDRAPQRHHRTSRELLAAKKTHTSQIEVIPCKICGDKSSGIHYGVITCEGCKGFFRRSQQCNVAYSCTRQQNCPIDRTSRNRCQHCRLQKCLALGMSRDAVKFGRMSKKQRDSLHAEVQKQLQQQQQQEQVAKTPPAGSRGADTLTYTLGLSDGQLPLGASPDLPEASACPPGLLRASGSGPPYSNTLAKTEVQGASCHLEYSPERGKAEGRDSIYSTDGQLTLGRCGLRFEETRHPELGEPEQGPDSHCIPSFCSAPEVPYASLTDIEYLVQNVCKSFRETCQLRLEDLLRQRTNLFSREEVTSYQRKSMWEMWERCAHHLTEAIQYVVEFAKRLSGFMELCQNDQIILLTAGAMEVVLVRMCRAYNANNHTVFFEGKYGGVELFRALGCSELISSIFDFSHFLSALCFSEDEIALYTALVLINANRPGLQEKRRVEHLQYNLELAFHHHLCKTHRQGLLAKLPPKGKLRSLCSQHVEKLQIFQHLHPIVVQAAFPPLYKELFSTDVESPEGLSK
#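 A Gal4/UAS one-hybrid system in insect cells: metallothionein-promoter Gal4–ROR gamma fusion plus Photinus luciferase reporter. Copper sulfate 700 uM final, 20 hr ambient incubation, luminescent detection after 10 min with reagent.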
# An asterisk follows results filed as active; i = inactive; ? = inconclusive; · = not tested or not shown; [ ] = dose if it differs, or a comment. Unless noted, the call rests on the fitted dose curve; in most records, active means well fitted curve in the direction sought with a large enough effect; inconclusive means small, poorly fitted or top-dose-only effect, or another doubt; inactive means no such curve, though single readings can be large; an effect the other way counts as inactive or inconclusive. On the % scale 0 is the no-effect control and ±100 the full control effect.
SMILES,TDP1 cell noCPT,Gal4-VP16 FLuc,TDP1 cell CPT,ELG1 DNA repair,IL1B secr inh,RORgamma inh
CN(C)S(=O)(=O)c1ccc(C(=O)Nc2ccc(S(=O)(=O)NC3=NCCCCC3)cc2)cc1,-4.3%,3.2%,-16.0%,-2.2%,8.2,-3.2%
COc1ccc(C(=O)Nc2nnc(C)s2)cc1,-10.2%,·,6.5%,·,·,·
CC(C)(C)c1ccc(C(=O)NCCCN2CCN(CCCNC(=O)c3ccc(C(C)(C)C)cc3)CC2)cc1,9.2µM*,12.6µM*,9.2µM*,?,-80.6*,7.08µM*
CCOC(=O)c1ccccc1NC(=O)c1c2c(nc3ccccc13)C(=O)N(C1CCCCC1)C2,-16.9%,·,-14.9%,·,·,·
COc1ccc(N2CCN(CCCNC(=O)c3ccc(CS(=O)(=O)c4ccc(OC)cc4)o3)CC2)cc1,?,-3.6%,?,?,0.1,7.5%
COc1ccc(NC(=O)CC2C(=O)N(c3ccc(C)cc3)C(=O)N2CCc2ccccc2)cc1 (stereo unspecified),14.6µM*,·,14.6µM*,·,·,·
CCOc1ccc(OCCCC(=O)Nc2nc3ccccc3[nH]2)cc1,0.7%,0.6%,13.7%,7.9%,8.6,-38.8%
NC(=S)Nc1cc(Cl)cc(Cl)c1,?,-5.9%,?,-20.3%,·,-33.3%
CCN1CCN(S(=O)(=O)c2ccc(Cl)c(C(=O)N(C)Cc3ccc(C(C)(C)C)cc3)c2)CC1,11.6µM*,·,?,·,-1.1,·
O=C(Nc1ccc(S(=O)(=O)N2CCCC2)cc1)c1ccc(CN2CCc3ccccc3C2)cc1,4.11µM*,1.41µM*,8.2µM*,-16.3%,-2.4,5.62µM*
CC(c1ccco1)N(C(=O)c1ccccc1NS(=O)(=O)c1ccc(Cl)c([N+](=O)[O-])c1)c1ccccn1 (stereo unspecified),?,-4.0%,?,-2.2%,-85.6*,-3.0%
CN1CCN(c2ncc3ncc(=O)n(C[C@H]4CCCO4)c3n2)CC1,-11.4%,0.6%,-22.0%,·,·,-13.7%
O=[N+]([O-])c1ccc(/C=C2\C=Cc3ccccc32)cc1,?,·,8.91µM*,·,·,·
CC(=O)Nc1ccc(S(=O)(=O)c2ccc([N+](=O)[O-])cc2)cc1,?,-14.9%,?,8.0%,6.1,19.2%
O=C(COC(=O)Cc1ccc(S(=O)(=O)N2CCOCC2)s1)Nc1ccc([N+](=O)[O-])cc1,-12.2%,·,-1.1%,-28.8%,-10.0,·
COCCn1c(C)cc(C(=O)COC(=O)C2CC(=O)N(CCc3ccc(OC)c(OC)c3)C2)c1C (stereo unspecified),-19.4%,·,0.3%,?,20.8,·
O=C(Nc1ccccn1)C(c1ccccc1)c1ccccc1,20.6µM*,·,14.6µM*,·,32.7,·
O=C(COc1ccccc1)NC1CCN(Cc2ccccc2)CC1,-8.5%,-3.3%,-28.2%,0.0%,8.0,0.3%
CC(=O)c1ccc(OC2(C)CCN(CCOc3ccc(C)cc3)C2)cc1 (stereo unspecified),5.8µM*,·,16.4µM*,·,-11.7,·
COc1ccc(NC(=O)CSc2ccc(NC(C)=O)cc2)cc1S(=O)(=O)N1CCCCC1,?,23.9%,2.1%,-18.3%,-3.2,?
COc1ccc(C)cc1S(=O)(=O)N(CC(=O)NCc1ccc(Cl)cc1)Cc1ccccc1,?,-1.1%,20.6µM*,?,-61.3*,-15.9%
C=CCNc1nc2cc(-c3cccc(Cl)c3)sc2c(=O)n1C,16.4µM*,·,13µM*,·,79.1,·
O=C1CSC2(CCN(CCCN3c4ccccc4Sc4ccc(Cl)cc43)CC2)N1,9.44µM*,-14.8%,23.7µM*,·,·,2.6%[10 µM]
CCC1=NN(C(=O)C(=O)Nc2ccc(OC)cc2)C(O)(C(F)(F)F)C1 (stereo unspecified),-1.6%,-22.4%,-13.6%,?,0.0,?
CC(=O)Nc1cc(-c2cccc(C(=O)N(C)C)c2)cn2c(-c3ccc(F)c(Cl)c3)cnc12,?,·,?,·,-29.5,·
SMILES,TDP1 cell noCPT,Gal4-VP16 FLuc,TDP1 cell CPT,ELG1 DNA repair,IL1B secr inh,RORgamma inh
COc1ccc(C(=O)Nn2c(SCC(=O)NC3CCCC3)nc3ccccc3c2=O)cc1,-10.2%,?,-4.2%,?,-20.2,?
Clc1ccccc1OCCCCN1CCCCC1,3.1%,-7.5%,0.5%,-10.0%,-7.8,-29.5%
COc1cccc(-c2nc(CSCC(=O)N3CCc4ccccc43)c(C)o2)c1,-8.0%,-8.1%[0.365 µM],-7.1%,?,8.0,-23.2%
Cc1ccc(NC2CCCN(C(=O)c3cccc4nccnc34)C2)cc1C (stereo unspecified),-3.6%,-0.2%,-0.2%,-1.3%,i,-28.8%
CCc1c(C)sc2nc3c(C(=O)N4CCOCC4)cc(C(=O)c4ccccc4O)cn3c(=O)c12,14.6µM*,2.5%,23.1µM*,?,-64.2*,17.5%
CCCc1ccc2oc(C(=O)N(C)CCn3ccnc3C)c(C)c2c1,13µM*,-7.9%,20.6µM*,?,9.2,-13.7%
CCOc1ccc(CNC(=O)CCCn2c(=O)c3cccn3c3ccc(F)cc32)cc1,11.6µM*,·,?,·,·,·
CCOC(=O)C(CC)(CC)C(=O)/C=C/c1ccc(Br)cc1,16.4µM*,?,?,-16.9%,-103.5*,?
O=C(Cn1c(-c2cccs2)cc2cc(Cl)ccc21)N1CCN(c2ccccc2)CC1,-28.2%,·,?,·,·,·
CC1CCCCN1CCCNC(=O)C1CCCN(c2ncnc3c2nc2n3CCCCC2)C1 (stereo unspecified),-9.0%,-2.7%,0.7%,0.0%,0.8,-15.4%
O=C(N/N=C/c1ccc(Sc2nc3ccccc3s2)c([N+](=O)[O-])c1)c1ccccn1,-23.9%,1.9%,-18.5%,-26.5%,5.6,-19.3%
COC(C[C@H]1O[C@@H]1C(=O)COCc1ccccc1)OC,4.61µM*,·,4.11µM*,·,25.4,·
C=CC[C@@H](CC(=O)N(CCO)Cc1ccccc1)C(=O)N[C@H](COC(=O)[C@@H](CC=C)CC(=O)OC(C)(C)C)C(C)(C)C,?,·,?,-8.3%,-58.3*,·
CCc1sc(C(=O)Nc2nc(C)cs2)cc1C,?,11.2µM*,?,?,-8.6,5.01µM*
N/C(=N\O)c1cn(Cc2ccccc2Cl)c2ccccc12,?,-4.7%,?,-19.3%,-66.0*,8.5%
